# From PubChem
# RGS4 inhibitor: blocks human RGS4-accelerated GTP hydrolysis; P49798; actives 0.039% (n = 390,000); Potency, µM (doses to about 114 µM), for the others: at the highest dose activity change, negative = inhibition, most hits filed as inhibitors; Transcreener GDP fluorescence polarization, RGS4-accelerated GTP hydrolysis; note: % is set by controls: 0 for no effect and ±100 for the full control effect; nearly all actives have a fitted effect of over 75% in size
# Target sequence (P49798 whole entry, looked up): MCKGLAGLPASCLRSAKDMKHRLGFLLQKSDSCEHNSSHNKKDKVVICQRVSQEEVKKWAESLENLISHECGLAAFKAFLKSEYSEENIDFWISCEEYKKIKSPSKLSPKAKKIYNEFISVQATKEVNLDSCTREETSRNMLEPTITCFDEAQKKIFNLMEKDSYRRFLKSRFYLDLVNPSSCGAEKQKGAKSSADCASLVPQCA
#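 MLSMR compounds (23 nl, pin-transferred) preincubated 10 min at room temperature with a 500nM (2x) first reagent, then RGS4 at 900nM (2x) plus Transcreener GDP mix added; fluorescence polarization (620/688 nm) read before and after 90 min at 30 °C.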
# SW480 rereplic: inducers of DNA re-replication in SW480 colon cancer cells; SW480 DNA re-replication, Hoechst DNA content imaging, 48 h; Potency, µM (titrated, usually from 46.1 µM), without a hit: top-dose re-replication activation, most hits filed as activators; actives 1.8% (n = 340,000); AID 624297; note: % of control where 0% means no effect; nearly all actives have a fitted effect of over 55% in size
#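 Quantitative HTS format with DMSO vehicle controls; 48 hr drug incubation at 37 C, then 40 min Hoechst staining and scanning imager measurement at 405 nm excitation.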
# KB-3-1 tox: kills parental KB-3-1 adenocarcinoma cells; KB-3-1 viability, CellTiter-Glo ATP luminescence, 72 h; actives 1.4% (n = 400,000); Potency, µM (series often up to 46.1 µM), usual class: cytotoxic; note: % is set by controls: 0 for no effect and ±100 for the full control effect; nearly all actives have a fitted effect of over 60% in size
#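 KB-3-1 parental drug-naive adenocarcinoma cells in DMEM/10% FBS, incubated 72 h at 37 C with pin-transferred compounds across a concentration series. Viability by CellTiter-Glo luminescence; concentration-response curves fitted after normalization.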
# KB-V1 cytotox: KB-V1 MDR subline cytotoxicity | KB-V1 MDR cells viability, CellTiter-Glo, 72 h | Potency, µM (top dose mostly 46.1 µM), actives largely listed as cytotoxic | actives 3.4% (n = 400,000) | AID 1347076; note: % is set by controls: 0 for no effect and ±100 for the full control effect; nearly all actives have a fitted effect of over 60% in size
#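 In this primary screen, KB-V1 cells overexpressing P-gp are incubated with library compounds (lowest to highest concentration) for 72 h at 37 degrees C before a luminescent ATP viability read.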
# PTAP TSG101 blk: blocks PTAP/TSG101 interaction to inhibit HIV-1 budding | 340,000 tested, under 10 active | Potency, µM (highest dose often 115 µM), for the others: at the highest dose activity change, negative = inhibition, actives largely listed as inhibitors | Q99816 | Fluorescence polarization, FITC-PTAP peptide / Tsg101 binding; active = well fitted inhibition curve with a large enough effect in the main read-out, with a control signal flat, not every such curve was filed as active; inconclusive = small, poorly fitted or top-dose-only effect, or effect the other way, or a change in a side signal; inactive = no such curve, though single readings can be large or run the other way; note: % of control where 0% means no effect
# Target sequence (Q99816 whole entry, looked up): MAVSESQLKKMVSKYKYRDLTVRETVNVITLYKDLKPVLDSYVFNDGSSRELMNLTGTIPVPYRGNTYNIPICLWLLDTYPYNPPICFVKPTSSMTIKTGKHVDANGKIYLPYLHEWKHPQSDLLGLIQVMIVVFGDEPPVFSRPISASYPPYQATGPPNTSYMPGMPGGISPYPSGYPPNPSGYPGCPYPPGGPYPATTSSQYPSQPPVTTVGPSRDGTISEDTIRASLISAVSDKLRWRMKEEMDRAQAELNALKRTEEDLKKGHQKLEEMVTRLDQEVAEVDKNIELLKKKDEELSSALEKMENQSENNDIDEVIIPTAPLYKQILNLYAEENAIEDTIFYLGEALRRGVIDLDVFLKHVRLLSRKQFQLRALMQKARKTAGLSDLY
#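 Fluorescence polarization binding of Tsg101 binding domain (10 uM final) to FITC-labeled PTAP peptide (50 nM final) in HEPES pH 7.5 buffer with NaCl, Tween 20, EDTA, TCEP. Compounds added before peptide; binding 20 min at RT.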
# MCF10A rerep: inducers of DNA re-replication in MCF 10A breast cells; Potency, µM (series often up to 46.1 µM), for inactives: top-dose activity, positive = re-replication, usual class: activators; actives 2.9% (n = 350,000); MCF 10A DNA re-replication, Hoechst nuclear intensity, 48 h; note: % of control where 0% means no effect; nearly all actives have a fitted effect of over 50% in size
# * marks the source's active call; other numbers are inactive results; i = inactive; ? = inconclusive; · = no result given; [ ] = remark or other dose. Only some compounds are listed: those with a hit (about 6.6% of all), similar ones and a draw of the others. Unless noted, calls come from the whole dose curve; as a rule, active = well fitted curve in the direction sought with a large enough effect; inconclusive = small, poorly fitted or top-dose-only effect, or another doubt; inactive = no such curve, though single readings can be large; an effect the other way counts as inactive or inconclusive. Potency is the fitted concentration of half-maximal effect.
SMILES,RGS4 inhibitor,SW480 rereplic,KB-3-1 tox,KB-V1 cytotox,PTAP TSG101 blk,MCF10A rerep
O=C(/C=C/c1ccc(F)cc1)NC(=S)Nc1ccccc1C(=O)NC1CCCCC1,2%,?,i,16µM*,1%,?
COc1ccc(-c2csc(NC(=S)NC(=O)/C=C/c3ccco3)n2)cc1OC,-36%,9.2µM*,7.3µM*,6.5µM*,-2%,6.5µM*
O=C(c1ccccc1)N1CCC(c2nc(-c3ccc(S(=O)(=O)N4CCOCC4)cc3)no2)CC1,-21%,0%,i,?,-10%,2%
CCC(C(=O)N1CCCC1)n1nc(C)c2c(C)n(-c3ccccc3)nc2c1=O (stereo not given),2%,21µM*,i,i,-5%,0%
CCOc1ccc(NC(=O)CSc2nnc(CC)c(CC)n2)cc1,-2%,·,i,i,·,·
COc1ccc(-c2oc(NC(=O)CSc3ncn[nH]3)c(C#N)c2-c2ccc(OC)cc2)cc1,-47%,35µM*,i,i,1%,14µM*
COc1ccc2oc(/C=C/N(C)C)c(C(=O)c3ccc(Cl)cc3)c2c1,13%,18%,i,i,0%,6.3µM*
CC1CCc2c(sc3nc(SCC(=O)NCc4ccco4)nc(N)c23)C1 (stereo not given),-32%,18%,?,13µM*,-3%,?
Cc1onc(-c2ccccc2Cl)c1C(=O)N(C)C1CCCCC1,-32%,0%,?,i,0%,3%
CCC(CC)C(=O)Nc1ccccc1C(=O)OCc1cc(=O)n2nc(C3CCCCC3)sc2n1,28%,·,·,·,·,·
CCC(C)NC(=O)COC(=O)c1csc2c1CCCC2 (stereo not given),26%,-1%,23µM*,i,1%,6%
C[C@H](C[C@H](O)[C@H]1OC1(C)C)C1=C2C[C@H](O)C3[C@@]4(C)CCC(=O)C(C)(C)C4CC[C@]3(C)[C@@]2(C)CC1 (stereo not given in full),6%,?,?,3.7µM*,0%,?
CCN1CCN(S(=O)(=O)c2ccc(Cl)c(C(=O)Nc3ccccc3N3CCCC3)c2)CC1,33%,6.5µM*,i,i,-3%,?
CCN(CC)C(=O)CSc1nc(N)c2c3c(sc2n1)CC(C)CC3 (stereo not given),-40%,1%,i,?,-1%,?
COc1cccc(-n2nnc3c(=O)n(Cc4ccc(Br)cc4)cnc32)c1,-21%,-4%,i,i,-5%,22%
COc1ccc(-c2ccc(N(C)C)cc2)cc1C1C2C=CCC(C)C2C(=O)N1Cc1ccccc1 (stereo not given),-20%,·,·,·,·,·
Cc1nn(C)c(C)c1S(=O)(=O)N1CCCC(C(=O)N2CCN(c3ccc(Cl)cc3)CC2)C1 (stereo not given),-54%[11.4 µM],-5%,18µM*,i,-1%,0%
CC(Oc1ccc(F)cc1)C(=O)Nc1ccc2ccccc2c1 (stereo not given),31%,10%,i,?,-10%,?
COc1ccc(NC(=O)C2Cc3c(-c4cccc(NC(C)=O)c4)ccnc3O2)cn1 (stereo not given),·,·,4.6µM*,i,·,·
COc1ccc(C(=O)c2ccc(OC)c(OC)c2OC)cc1,3%,5.8µM*,5.8µM*,2.3µM*,1%,3.7µM*
CCOc1ccc(NC(=O)N2CCN(Cc3ccc4c(c3)OCO4)CC2)cc1,-6%[11.4 µM],-9%,i,i,-8%,-3%
O=C1C(=C(c2ccccc2)N2CCOCC2)Cc2ccccc21,·,·,7.3µM*,?,·,·
COC(=O)c1nnn(-c2nonc2N)c1CN1CCc2ccccc21,15%,26%,23µM*,?,-2%,28%
Cc1ccccc1C(=O)N/N=C/c1ccc([N+](=O)[O-])s1,7%,?,i,?,-5%,-12%
CCOC(=O)c1c(C)oc2c1c(C=NCc1ccccn1)c(O)c1ccccc12,-25%,?,?,?,-1%,12µM*
SMILES,RGS4 inhibitor,SW480 rereplic,KB-3-1 tox,KB-V1 cytotox,PTAP TSG101 blk,MCF10A rerep
CCN(C(=O)Cn1c(=O)n(-c2ccccc2)c(=O)c2ccc(C(=O)NCc3ccc4c(c3)OCO4)cc21)c1cccc(C)c1,21%,·,i,i,·,·
Cc1ccc(C)c(NC(=O)C2CCCN(S(=O)(=O)c3c(C)noc3/C=C/N(C)C)C2)c1 (stereo not given),31%,19%,i,i,-3%,18µM*
COc1ccc(-c2cc([C@H]3[C@H]4C=CC[C@@H](C)[C@@H]4C(=O)N3Cc3ccccc3)ccc2F)cc1OC,3%,10%,16µM*,?,2%,?
CN(C)c1ccc(/C=N/NC(=O)COc2ccccc2)cc1,-4%,0%,i,?,-7%,1%
Cc1nn(C)c(C)c1S(=O)(=O)N(CC(=O)NCCc1ccc(Cl)cc1)c1ccc(C(C)C)cc1,18%,·,i,i,·,·
COc1cc(OC)c(C2=NOC(C(=O)NCc3cccnc3)C2)cc1Cl (stereo not given),-4%,?,?,i,-3%,20%
COc1ccc(C2=CC(c3ccc(F)cc3)n3nnnc3N2)cc1 (stereo not given),5%,15µM*,i,i,0%,23µM*
Cc1cc[n+](C2=C([O-])c3ccccc3C(=O)/C2=N\S(=O)(=O)c2cccs2)cc1C,14%,?,i,i,-3%,21µM*
Fc1ccc(Nc2nc3nonc3nc2Nc2cccc(C(F)(F)F)c2)cc1,15%,·,·,·,·,·
O=C1OCCN1C(=O)[C@H]1[C@H](c2ccc([N+](=O)[O-])cc2)C(c2ccc(F)cc2)=NN1c1ccc(Br)cc1,0%,-1%,i,i,-3%,-31%
CC1(c2ccc3c(c2)OCO3)NC(=O)N(CC(=O)Nc2ccccc2[N+](=O)[O-])C1=O (stereo not given),-3%,-2%,i,15µM*,1%,-1%
O=C(Nc1nnc(C2CCCCC2)s1)C1CCN(C(=O)c2ccco2)CC1,8%,·,?,i,·,·
